In PubChem BioAssay (EPA / NIEHS) one finds outcome data, which are given here for 30 compounds.

Records with an inconclusive call do not appear. Calls of active or inactive are those of the source. How the source made its calls: active means hit-call score of the fitted dose curve at least 0.9, where 1 is the maximum; inconclusive means response in the unintended direction; inactive means score below 0.9.

Read-out in this experiment: organic anion transporter (SLCO1B1), SLCO1B1 (gene 10599)
In words: CLD_SLCO1B1_6hr: CellzDirect (CLD) Gene Expression Assay for organic anion transporter (SLCO1B1) at 6 hours (AID 2283668). The protocol:
CLD_6hr is a cell-based, multiplexed-readout assay that uses hepatocyte, a human liver primary cell, with measurements taken at 6 hours after chemical dosing in a 96-well plate.CLD_SLCO1B1_6hr is one of 16 assay component(s) measured or calculated from the CLD_6hr assay. It is designed to make measurements of mRNA induction, a form of inducible reporter, as detected with chemiluminescence signals by Quantitative Nuclease Protection Assay (qNPA) technology.Data from the assay component CLD_SLCO1B1_6hr was analyzed at the endpoint, CLD_SLCO1B1_6hr, in the positive analysis fitting direction relative to DMSO as the negative control and baseline of activity. Using a type of inducible reporter, gain-of-signal activity can be used to understand changes in the reporter gene as they relate to the gene SLCO1B1. Furthermore, this assay endpoint can be referred to as a primary readout. To generalize the intended target to other relatable targets, this assay endpoint is annotated to the transporter intended target family, where subfamily is organic anion transporter.
Human hepatocyte cultures were treated daily for two consecutive days with fresh dosing solutions containing appropriate concentrations of the 320 ToxCast chemicals (chemical identities were blinded to CellzDirect and other ToxCast collaborators), vehicle control (0.2% DMSO), and positive control inducers as summarized in Table 1. Due to the large number of treatment groups and chemicals examined, the ToxCast chemicals were divided into two groups (spanning two independent cultures of hepatocytes from separate donor preparations (Hu778: ToxCast plates 1 and 2; Hu776: ToxCast plates 3 and 4). Each preparation of human hepatocyte cultures was treated with respective vehicle control, medium only control, set of six positive controls/reference chemicals for the five hepatic receptor pathways, and a subset of eight of the ToxCast chemicals (indoxacarb, pyrithiobac-sodium, norflurazon, cyhalofop-butyl, methomyl, thiram, acetochlor, and propiconazole). These replicate data, coupled with internal replicates designed within the blinded ToxCast chemical library, provided additional data to evaluate interindividual differences between hepatocyte preparations and their potential impact on chemical profiles.Cell morphology and integrity were evaluated using phase-contrast microscopy as an indicator of hepatocyte cell health (Tyson & Green, 1987). Cultures for each treatment group (i.e., media, vehicle [0.2% DMSO], positive control inducers [multiple concentrations], and the ToxCast chemicals [multiple concentrations]) were observed and cell morphology was assessed relative to vehicle control cultures at each harvest time point (0, 6, 24, or 48 h). […] Images were evaluated at the conclusion of the study to assess changes in cell integrity and account for the effects of chemical exposure on uncharacteristic changes in concentration-dependent gene expression profiles. The results from these determinations of apparent cytotoxicity were annotated (yes/no) alongside the corresponding qNPA data for reference.At the conclusion of each treatment period, hepatocyte cultures (96-well) were washed with 1 volume of HBSS, lysed by addition of 25 ul ArrayPlate lysis buffer (HTG, Tucson, AZ), and 70 ul/well of Denaturation Oil, denatured by incubation at 95C for 10 min, and frozen at approximately -70C until analysis by nuclease protection assay (qNPA) (Roberts et al., 2007). For qNPA analysis, cell lysates were thawed at 50C for approximately 30 min, qNPA probes were added, and samples were incubated at 95C for 10 min to begin the detection process by denaturing the target RNA, dissociating the duplexes and secondary structure hybridization. At the conclusion of the hybridization period, S1 nuclease reagent was added to each sample to digest all nonprotected nucleotides at 50C for 60-90 min. […]
On to `COc1cc(OC)nc(NC(=O)NS(=O)(=O)c2cc(NC=O)ccc2C(=O)N(C)C)n1`, for which the outcome was inactive.
Under `O=C(Nc1ccccc1)Nc1cnns1` stands “inactive”; under `CNC(=O)Oc1ccccc1OC(C)C`, “inactive”.
As to `COC(=O)c1ccccc1S(=O)(=O)NC(=O)Nc1nc(C)nc(OC)n1`, the compound was called inactive.
Under `CNC(=O)/C=C(\C)OP(=O)(OC)OC` stands “inactive”; under `N#CN`, “inactive”.
As for `COc1nn(CSP(=S)(OC)OC)c(=O)s1`, the compound was called inactive.
For the compound `[2H]C1([2H])[n+]2ccccc2-c2cccc[n+]2C1([2H])[2H]`, the call was inactive.
Under `CC[C@H](C)[C@H]1O[C@]2(C=C[C@@H]1C)C[C@@H]1C[C@@H](C/C=C(\C)[C@@H](O[C@H]3C[C@H](OC)[C@@H](O[C@H]4C[C@H](OC)[C@@H](O)[C@H](C)O4)[C@H](C)O3)[C@@H](C)/C=C/C=C3\CO[C@@H]4[C@H](O)C(C)=C[C@@H](C(=O)O1)[C@]34O)O2` (tested in a mixture with another compound) stands “inactive”.
Under `COC(=O)c1ccccc1S(=O)(=O)NC(=O)N(C)c1nc(C)nc(OC)n1` stands “inactive”.
Consider `CCN(CC)C(=O)SCc1ccc(Cl)cc1`, for which the outcome was inactive.
Consider `O=[N+]([O-])c1c(Cl)c(Cl)c(Cl)c(Cl)c1Cl`, for which the outcome was inactive.
As to `CC1(c2ccc(Oc3ccccc3)cc2)OC(=O)N(Nc2ccccc2)C1=O` (stereo not given), the compound was classed as inactive.
As for `CCOc1nc(NC)nc(NC(=O)NS(=O)(=O)c2ccccc2C(=O)OC)n1`, the compound was classed as inactive.
Regarding `O=[N+]([O-])/N=C1\NCCN1Cc1ccc(Cl)nc1`, the call was inactive.
As for `C#CCN1C(=O)COc2cc(F)c(N3C(=O)C4=C(CCCC4)C3=O)cc21`, the call was inactive.
In the case of `CCS(=O)(=O)c1cccnc1S(=O)(=O)NC(=O)Nc1nc(OC)cc(OC)n1`, the compound was called inactive.
As to `CN1CSC(=S)N(C)C1`, the outcome was inactive.
Next, `O=S1OCC2C(CO1)C1(Cl)C(Cl)=C(Cl)C2(Cl)C1(Cl)Cl` (stereo not given): “inactive”.
Next, `O=C(O)C(F)(F)C(F)(F)C(F)(F)C(F)(F)C(F)(F)C(F)(F)C(F)(F)F`: “inactive”; `CC(C)N(C(=O)COc1nnc(C(F)(F)F)s1)c1ccc(F)cc1`: “inactive”; `Oc1cc(Cl)ccc1Oc1ccc(Cl)cc1Cl`: “inactive”.
`O=C(O)CCCOc1ccc(Cl)cc1Cl`: the call was inactive.
With `O=C1c2ccccc2C(=O)N1SC(Cl)(Cl)Cl`, the result was inactive.
For `CCOCN(C(=O)CCl)c1c(C)cccc1CC`, the call was inactive.
As to `CCC(C)(NC(=O)c1cc(Cl)c(C)c(Cl)c1)C(=O)CCl` (stereo not given), the call was inactive.
Take `COP(=S)(OC)Oc1ccc([N+](=O)[O-])cc1`: the call was inactive.
As for `CNC(=O)CSP(=S)(OC)OC`, the compound was classed as inactive.
Regarding `CCc1ccc(C(=O)NN(C(=O)c2cc(C)cc(C)c2)C(C)(C)C)cc1`, the result was inactive.
Take `CC(C)OC(=O)Nc1cccc(Cl)c1`: the compound was classed as inactive.
